High-throughput results deposited in PubChem BioAssay by ICCB-Longwood Screening Facility, Harvard Medical School.
Vaccinia pol inh = vaccinia E9 polymerase processive synthesis inhibition; in vitro processive DNA synthesis, absorbance read-out; hits give low values; normalized absorbance, % (test concentration not listed); hit rate 0.94% among 46,000; AID 493162; in the data active means normalized absorbance mostly below about 85%, no sharp cut-off; inactive means mostly above about 86%
* = called active by the depositor. Many of the other results were omitted from the sample, so hits are more common in it than they were.

SMILES	Vaccinia pol inh
CCN1/C(=C/c2ccc3cc(C)ccc3[n+]2C)Sc2cc(OC)ccc21	24*
CC1CCC(NC(=O)CN2C(=O)CSc3ncccc32)CC1 (configuration not stated)	105
COc1ccc2c(c1OC)CN1CCc3cc4c(cc3C1C2)OCO4 (configuration not stated)	100
c1cc[n+](C[n+]2ccccc2)cc1	103
CCOC(=O)NC(=S)Nc1ccc(F)cc1	87
Clc1nc(N2CCCc3ccccc32)nc(N2CCCc3ccccc32)n1	100
Cc1ccc(C(=O)Nc2nnc(SCc3ccccc3)s2)cc1	100
c1coc(-c2cn3ccc4ccccc4c3n2)c1	84*
COc1ccc2c3c([nH]c2c1)C(C)=NCC3	100
CCOC(=O)c1sc(N2C(=O)C(=O)/C(=C(/O)c3ccc(OC)c(C)c3)C2c2ccccc2)nc1C (configuration not stated)	69*
Cc1cc(C(=O)NC2CCCCC2)no1	100
Cc1ccc(-c2ccc(N)cc2)cc1	93
Cc1ccccc1NC1=NC(C)(C)CS1	106
Cc1ccc(-c2nc3ccccc3s2)cc1	71*
COC(=O)CSc1nc(-c2ccccc2)cc(-c2ccccc2)c1C#N	99
COc1ccc2nc(-c3ccccc3)cc(C(=O)O)c2c1	90
O=C1c2ccccc2C(=O)N1c1nccs1	100
Cc1cc(C)nc(N2Cc3ccccc3C2=N)n1	69*
CCCCCCCCCCCCCCCC[n+]1ccccc1	17*
Cc1cccc(N(C)S(=O)(=O)c2ccc3c(c2)OCC(=O)N3)c1	100
CCc1ccc(-n2c(N(C)Cc3ccccc3)nc3ccccc3c2=O)cc1	90
CCCCn1c(CNC(=O)COC)nc2ccccc21	100
Cn1ccnc1C(=O)c1cc(-c2ccco2)nc2ccccc12	84
CC1CCc2[nH]c3ccc(C(=O)O)cc3c2C1 (configuration not stated)	100
CCOC(=O)c1c(NC(=O)OC)sc2c1CCCC2	100
SMILES	Vaccinia pol inh
NC(=O)CCN1CCn2c1nc1ccccc12	100
CN(C)Cc1c2ccccc2cc2ccccc12	47*
N#CCc1nnc2n1CCCCC2	100
O=C(Oc1cccc(OC(=O)c2ccccc2F)c1)c1ccccc1F	98
CCOC(=O)c1sc(Nc2ccccc2)nc1C	98
CN(C(=O)c1cc(-c2cccs2)nc2ccccc12)c1ccccc1	107
O=C(Cn1ncc2ccsc2c1=O)NCCN1CCN(Cc2ccccc2)CC1	90
CN(C)Cc1c[nH]c2ccccc12	98
CCN1C(=O)C(=Cc2ccc(N3CCOCC3)cc2OC)C(=O)N(CC)C1=S	102
N#Cc1c(N)n(CCN)c2nc3ccccc3nc12	85*
Nc1ccc(-c2ccc(N)cc2)cc1	72*
CCCCn1c(N)c(C#N)c2nc3ccccc3nc21	95
COc1ccc2cc3[n+](cc2c1OC)CCc1cc2c(cc1-3)OCO2	82*
N#CC(=C1CCCC1)c1nc2ccccc2s1	103
O=C(O)/C=C\C(=O)N1CCN(c2nc(-c3ccccc3)ns2)CC1	95
CCSc1nc2ccccc2n1CC(=O)O	101
CCCCN1C(=O)C2ON(c3ccccc3)C(c3cc(Br)ccc3O)C2C1=O (configuration not stated)	97
Cc1ccc(C)n1-c1cccc(C(F)(F)F)c1	99
O=C1c2ccccc2-c2onc3c(Br)cc(NCc4ccccc4)c1c23	99
Cc1nc2ccccc2c2oc(C(=O)N3CCC(C)CC3)cc12	97
O=C(CSC1=Nc2ccccc2C2=NC(Cc3ccccc3)C(=O)N12)c1ccc(F)cc1 (configuration not stated)	101
COc1ccc(N2C(=O)CC(C(=O)NC3CCCCC3)C2c2ccc(F)cc2)cc1 (configuration not stated)	102
CCN(CC)C(=O)c1cc(-c2ccco2)nc2ccccc12	87
O=C(NC1CC1)c1ccccc1NS(=O)(=O)c1ccc(F)cc1	91
CCOC(=O)[C@@H]1Nc2ccc(C(=O)O)cc2[C@@H]2C=CC[C@H]12	56*
SMILES	Vaccinia pol inh
Cc1c(C(=O)NCCCN2CCOCC2)oc2ccc3c(c12)C(=O)CC(C)(c1ccc(Cl)cc1)O3 (configuration not stated)	99
COc1ccc(OCc2c(C#N)c3ccccc3n2C)cc1	99
O=C(/C=C/c1ccc(Br)o1)Nc1nccs1	101
CCOc1ccc2nc(Nc3nc(O)cc(=O)[nH]3)nc(C)c2c1	100
COc1ccc2c(C#N)c3ccccn3c2c1	72*
CCN(C(=O)c1ccc(Cl)cc1Cl)c1nnc(-c2ccncc2)s1	94
CC(C)N=Cc1c(O)[nH]c2ccccc12	100
CN(C)CCC(=O)c1ccco1	100
O=C(COC(=O)COc1ccc(Cl)cc1)Nc1ccc(Br)cc1F	106
CCC(=O)Nc1nnc(SCc2cccc(F)c2)s1	100
Cc1[nH]c2ccccc2c1CCNCc1cccs1	108
Cc1csc(NC(=O)CCCC(=O)O)n1	101
